From PubChem BioAssay
tim23-1 inh: tim23-1 yeast growth inhibition | S. cerevisiae tim23-1 growth, BacTiter-Glo luminescence, 24 h | 330,000 tested, 1.3% active | inhibition, % at 20 µM;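 active means growth inhibition of the mutant yeast at or above 50%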;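 further: temperature-sensitive mutant grown at 25 °C; plate controls were DMSO-treated mutant yeast for no effect and medium wells lacking yeast for full effect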
tim10-1 inh: inhibits growth of tim10-1 mutant yeast; S. cerevisiae tim10-1 ts strain growth, BacTiter-Glo, 24 h; inhibition, % at 20 µM; 330,000 tested, 2.2% active;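 active means inhibition of at least 40%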;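 further: mutant grown at 25 °C; 0% = DMSO wells with yeast and 100% = wells holding no yeast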
Rce1 inh: inhibitors of yeast Ras-converting enzyme. AID 2563. yeast membranes, quenched prenylated peptide cleavage fluorescence. Q03530. calls only. 290,000 tested, 0.27% active;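 active means fall in fluorescence gain of 50% or more versus controls, with final raw signal at or below 3038400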;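 further: plate controls were neutral control wells for no effect and wells lacking membranes for full effect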
Target sequence (Q03530 whole entry, looked up): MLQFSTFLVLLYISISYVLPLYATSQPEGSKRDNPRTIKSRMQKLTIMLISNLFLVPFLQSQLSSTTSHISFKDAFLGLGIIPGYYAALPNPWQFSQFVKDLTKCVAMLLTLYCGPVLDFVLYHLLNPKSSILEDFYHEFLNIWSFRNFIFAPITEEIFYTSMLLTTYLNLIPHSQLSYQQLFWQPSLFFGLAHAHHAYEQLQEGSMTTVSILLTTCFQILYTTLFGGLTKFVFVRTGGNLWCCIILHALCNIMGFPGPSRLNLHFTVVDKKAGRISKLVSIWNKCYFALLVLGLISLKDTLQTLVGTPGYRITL
PfHsp90 set2: growth inhibition of yeast expressing Plasmodium Hsp90; S. cerevisiae expressing PfHsp90, BacTiter-Glo ATP, 48 h; yeast lacking PDR1 and PDR3 efflux regulators; inhibition, % at 9.4 µM; 310,000 tested, 0.32% active;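 active means every replicate shows inhibition above about 80%, whatever the replicate mean, limit read from the data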;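 further: 0% = DMSO neutral controls and 100% = 20 µM radicicol positive controls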
TIM10 inh: TIM10 yeast growth inhibition | S. cerevisiae TIM10 strain growth, BacTiter-Glo luminescence, 24 h | inhibition, % at 10 µM | 330,000 tested, 1.4% active;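 active means inhibition of 40% or more at the single tested concentration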;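 further: wild-type TIM10 isogenic control strain grown at permissive 25 °C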
tim10-1 confirm: confirmation of tim10-1 mutant yeast growth inhibitors; shares compounds with tim10-1 inh; S. cerevisiae tim10-1 ts strain growth, BacTiter-Glo, 24 h; inhibition, % at 20 µM; 7,400 tested, 56% active;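 active means inhibition of yeast growth at or above a set limit in either of two repeat tests at 20 µM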;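 further: tim10-1 mutant grown at permissive 25 °C to find synthetic lethal compounds; 0% = DMSO yeast wells and 100% = medium wells without yeast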
An asterisk follows results filed as active; i = inactive; x = no result given; + = active, no number. Most compounds without a hit are left out; they make up all but 3.7% or so of the library.

SMILES	tim23-1 inh	tim10-1 inh	Rce1 inh	PfHsp90 set2	TIM10 inh	tim10-1 confirm
O=C(NN1CCOCC1)c1ccc(Br)cc1	10	42*	i	16	8	-6
CC1CCCN(c2nc(N(C)c3ccccc3)nc(N)c2[N+](=O)[O-])C1 (configuration not stated)	48	28	i	-12	30	x
N#C/C(=C/c1ccc(F)cc1)S(=O)(=O)c1ccccc1	17	18	i	6	3	x
CC(C)C(=O)NC(=S)N(Cc1ccccc1)Cc1ccccc1	22	41*	x	-38	37	27
CCCC(=O)N1CCN(c2ccc(NC(=O)C(C)(C)C)cc2Cl)CC1	7	23	i	6	-12	x
Cc1cnc(C)c(N2CCN(Cc3nc(-c4ccccc4)no3)CC2)n1	10	10	i	-6	-4	x
Cc1ccc(-c2noc(CN3CCN(C(c4ccccc4)c4ccccc4)CC3)n2)cc1	24	41*	i	-5	37	19
O=C(NCCOc1ccc(F)cc1)C1CCC(=O)N(CC2CCCCC2)C1 (configuration not stated)	12	32	i	0	15	x
COc1cc(C(=O)O/N=C(\N)Cc2ccc([N+](=O)[O-])cc2)cc(OC)c1OC	22	63*	i	x	25	53*
CCCN(CCC)C(=O)CC(c1ccccc1)c1cc(C)ccc1O (configuration not stated)	33	46*	i	-11	22	34*
Fc1ccc(N/N=C/C=C/c2ccccc2)c(F)c1	28	69*	i	12	10	49*
CCn1c(=O)cc(C(F)(F)F)[nH]c1=S	3	1	i	-3	-2	x
CCc1ccc(C(=O)c2oc3nc(C)cc(C)c3c2N)cc1	29	45*	i	21	27	33*
Nc1nc2ccccc2n1/N=C/c1ccc2c(c1)OCO2	13	1	i	x	17	x
COc1cccc(C(=O)Oc2cc(N)n(S(=O)(=O)c3ccc(C)cc3)n2)c1OC	32	36	i	0	25	x
O=C(NCCc1ccccc1)c1ccc2nc(N3CCOCC3)sc2c1	0	-13	i	-1	-4	x
CC(NC(=S)Nc1ccc(Cl)cc1Cl)C(c1cccs1)N1CCCC1 (configuration not stated)	34	41*	i	-4	26	10
COC(=O)c1cc(-c2cc(OC)ccc2OC)nc2c1c(=O)n(C)c(=O)n2Cc1ccccc1	20	19	i	3	12	x
CC(C)(C)NC(=S)N/N=C\c1ccc(-c2ccc([N+](=O)[O-])cc2)o1	45	40*	i	x	33	33*
CC1CCCCC1NC(=O)NC(=O)CCl (configuration not stated)	41	46*	i	-6	15	31
COc1ccc(CNC(=O)C(OC(=O)c2ccco2)c2ccc(F)cc2)cc1 (configuration not stated)	10	7	i	30	-4	x
COc1ccc(Cc2nc3ccc(C(=O)N4CCCC4)cc3o2)cc1OC	-9	9	i	-9	-4	x
Cc1nc(-c2c(C(=O)NNC(=O)Nc3c(C)cccc3C)noc2C)cs1	-3	-10	i	-53	-11	x
CCOC(=O)C1CCCN(C2=NC(=O)/C(=C/c3ccc(OC)cc3)S2)C1 (configuration not stated)	33	47*	i	-6	20	31*
CCN=C1SC(CC(=O)NC(C)c2ccccc2)C(=O)N1CC (configuration not stated)	6	10	i	14	9	x
SMILES	tim23-1 inh	tim10-1 inh	Rce1 inh	PfHsp90 set2	TIM10 inh	tim10-1 confirm
CC(=O)c1cccc(N2C(=NC(=O)C3CCCCC3)SC3CS(=O)(=O)CC32)c1 (configuration not stated)	6	-3	i	-19	-1	x
CCOc1ccccc1NC(=O)CS(=O)(=O)c1cn(CC(=O)N2CCOCC2)c2ccccc12	-7	-4	i	7	4	x
COc1ccc(C2CC(=O)c3cnc(NC(=O)c4cc(OC)cc(OC)c4)nc3C2)cc1 (configuration not stated)	22	3	i	14	6	x
Cc1ccc(-c2nc3ccccn3c2NCc2ccc3c(c2)OCO3)cc1	39	47*	i	22	38	26
CN1CCN(CCC(=O)N2c3ccccc3Sc3ccc(C(F)(F)F)cc32)CC1	-6	5	i	-7	-2	x
CCCCCCCCS(=O)c1sc2nc3c(cc2c1N)CCCC3 (configuration not stated)	43	42*	i	x	28	50*
CCOc1ccc(-c2csc(Cn3c(CN4CCN(C)CC4)nc4ccccc4c3=O)n2)cc1	-2	18	i	-21	19	x
CCCCCC1CC(CC(C)C(=O)Nc2nncs2)C(=O)O1 (configuration not stated)	2	-22	i	29	-21	x
Cc1cccc(NC2CCCCC2NS(=O)(=O)c2ccccc2)c1 (configuration not stated)	32	14	i	0	16	x
COc1ccc(Cl)cc1NC(=O)CN1C(=O)NC(Cc2c[nH]c3ccccc23)C1=O (configuration not stated)	4	-2	x	-1	-7	x
Cc1ccc2cc(CCNC(=O)c3ccc(C)c([N+](=O)[O-])c3)c(=O)[nH]c2c1	0	4	i	-1	2	x
CCC(=O)N1CCN(c2ccc(NC(=O)c3ccc([N+](=O)[O-])o3)cc2Cl)CC1	x	x	i	-6	x	x
COc1ccccc1NC(CC(=O)c1ccccc1)C(=O)OCC(=O)c1ccc(F)cc1 (configuration not stated)	33	45*	i	0	34	40*
O=C1C2C3C=CC(CO)(O3)C2C(=O)N1c1ccccc1-c1ccccc1 (configuration not stated)	-5	53*	x	142*	19	87*
Cc1sc2nc(-c3ccco3)oc(=O)c2c1C	36	42*	i	14	21	29
CCOC(=O)C1=C(CSc2nc(-c3ccncc3)ccc2C#N)OC(N)=C(C#N)C1c1ccc(OC)cc1 (configuration not stated)	48	45*	i	15	21	23
COc1cc(/C=C2\C(=O)ON=C2c2ccc(Cl)cc2)ccc1O	39	25	i	x	12	x
FC(F)(F)c1ccc(N2CCOCC2)c(Nc2nc3ccccc3n3cnnc23)c1	-51	54*	i	-55	20	59*
N#Cc1nc(COc2ccc(Cl)cc2Cl)oc1N1CCOCC1	30	41*	i	10	32	25
COc1ccc(/C=C(/C(=O)Nc2ccccc2C(=O)NC(C)C)c2ccccc2)cc1	2	35	i	x	33	x
CCOC(=O)c1cnc2c(ccc3ccccc32)c1N	-6	-9	i	6	17	x
OCC1(Cc2ccccc2)CCN(Cc2cnc(-c3ccc(Cl)cc3)nc2)CC1	20	47*	i	18	35	19
